Where “and” joins values, the source holds several entries; their conditions need not be identical. Equal values may be shown once. Where a name gives a salt, the structure may show the parent alone. Values without a mark were called inactive.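 How the source made its calls: active = log2 fold change beyond 2 SD from the library mean after excluding viability outliers; inactive = within 2 SD.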
molecular target: PARP1 L713F-nLuc biosensor (HCT116) (UniProt P09874); assay: PARP1 L713F-nLuc/akaLuc ratio relative to DMSO control (biosensor stabilization) (fold change); higher = more PARP1 biosensor stabilization (target engagement / stabilizer), active = hit call of the paper; settings: stock concentration (mM; final µM = stock mM x 1): 10; 24 h
Sequence (P09874 whole entry L713F, looked up): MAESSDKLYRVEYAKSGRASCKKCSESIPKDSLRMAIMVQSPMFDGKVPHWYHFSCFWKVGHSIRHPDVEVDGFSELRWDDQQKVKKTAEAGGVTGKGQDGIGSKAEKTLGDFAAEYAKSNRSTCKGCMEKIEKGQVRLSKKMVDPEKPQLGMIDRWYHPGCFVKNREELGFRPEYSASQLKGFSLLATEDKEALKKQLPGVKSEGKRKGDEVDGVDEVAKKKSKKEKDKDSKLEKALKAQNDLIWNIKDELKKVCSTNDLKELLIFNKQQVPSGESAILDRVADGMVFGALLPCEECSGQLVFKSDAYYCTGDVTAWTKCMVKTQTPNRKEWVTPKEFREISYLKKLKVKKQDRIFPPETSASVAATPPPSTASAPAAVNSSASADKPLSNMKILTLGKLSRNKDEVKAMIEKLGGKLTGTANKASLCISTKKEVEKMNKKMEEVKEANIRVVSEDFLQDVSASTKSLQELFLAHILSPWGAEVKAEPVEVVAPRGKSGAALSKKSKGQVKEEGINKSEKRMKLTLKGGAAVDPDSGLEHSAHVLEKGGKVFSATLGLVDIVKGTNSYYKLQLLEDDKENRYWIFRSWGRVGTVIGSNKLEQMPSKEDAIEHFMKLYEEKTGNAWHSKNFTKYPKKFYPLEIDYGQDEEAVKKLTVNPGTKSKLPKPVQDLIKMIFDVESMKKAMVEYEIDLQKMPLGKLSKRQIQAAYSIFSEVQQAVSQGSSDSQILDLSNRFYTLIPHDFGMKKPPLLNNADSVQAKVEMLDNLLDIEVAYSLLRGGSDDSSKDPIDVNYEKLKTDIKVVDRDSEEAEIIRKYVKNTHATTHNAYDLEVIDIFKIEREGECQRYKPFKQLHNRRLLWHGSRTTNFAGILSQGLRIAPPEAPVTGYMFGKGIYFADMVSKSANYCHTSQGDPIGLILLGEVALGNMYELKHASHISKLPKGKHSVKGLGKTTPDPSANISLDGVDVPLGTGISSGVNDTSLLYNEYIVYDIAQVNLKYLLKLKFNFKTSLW

Structure (SMILES)	PARP1 L713F-nLuc/akaLuc ratio
CC(C)NC[C@@H](C(=O)N1CCN(c2ncnc3c2[C@H](C)C[C@H]3O)CC1)c1ccc(Cl)cc1 [Ipatasertib (GDC-0068)]	0.669
Cc1cc2c(F)c(Oc3ncnn4cc(OC[C@@H](C)O)c(C)c34)ccc2[nH]1	0.898
O=C(O)CNC(=O)c1c(O)cc(CCc2ccccc2)n2ncnc12 [Enarodustat]	1.29
Nc1cc(F)ccc1NC(=O)/C=C/c1cnn(C/C=C/c2ccccc2)c1	0.76 and 0.99
COc1cc(Nc2ncc(F)c(Nc3ccc4c(n3)N(COP(=O)(O)O)C(=O)C(C)(C)O4)n2)cc(OC)c1OC [Fostamatinib (R788)]	0.614
O=C(Nc1cnn2ccc(N3CCC[C@@H]3c3cc(F)ccc3F)nc12)N1CC[C@H](O)C1 [Larotrectinib (LOXO-101) sulfate]	0.817
O=C(O)CC[C@H](O)C(=O)O [L-2-Hydroxyglutaric acid (disodium)]	1.2
Cc1cc(-c2ccccc2)cc(C(=O)NNS(=O)(=O)c2cccc(O)c2)c1F	1.16
O=C(CC[C@H](NC(=O)OCc1ccccc1)C(=O)O)NCCCC[C@H](NC(=O)OCc1ccccc1)C(=O)Nc1ccccc1	1.06
CC[C@@](C)(Nc1ccnc(-c2c[nH]c3ncccc23)n1)C(=O)NCC(F)(F)F [Decernotinib]	0.707
C[C@H](Nc1ncnc2nc[nH]c12)c1cc2cccc(Cl)c2c(=O)n1-c1ccccc1 [Duvelisib (IPI-145, INK1197)]	0.838
Cc1cc(Nc2cc(N3CCN(C)CC3)nc(/C=C/c3ccccc3)n2)n[nH]1	1.27
CN1CCC(CNc2ccc3ncc(-c4cccc(OC(F)(F)F)c4)n3n2)CC1	1.51
NCCNS(=O)(=O)c1cccc2c(Cl)cccc12 [A-3 (hydrochloride)]	0.846
NC(=O)c1ccc[n+]([C@@H]2O[C@H](CO)[C@@H](O)[C@H]2O)c1 [Nicotinamide riboside (chloride)]	1.17
CCCC(CCC)C(=O)O [Valproic acid]	1.52
CN(C)C[C@@H]1CCn2cc(c3ccccc32)C2=C(C(=O)NC2=O)c2cn(c3ccccc23)CCO1 [Ruboxistaurin (hydrochloride)]	0.778
CCOc1ccn(-c2ccc(F)cc2)c(=O)c1C(=O)Nc1ccc(Oc2ccnc(N)c2Cl)c(F)c1	1
NC(=O)c1cccc2cn(-c3ccc([C@@H]4CCCNC4)cc3)nc12 [Niraparib (tosylate)]	7.76 (active)
O=c1cc(N2CCOCC2)oc2c(-c3ccc4c(c3)OCCO4)csc12	0.39
Cn1cc(C2=C(c3c4n(c5ccccc35)CCC(CN)C4)C(=O)NC2=O)c2ccccc21 (stereo not given) [Bisindolylmaleimide X (hydrochloride)]	0.725
CC1Oc2cc(cnc2N)-c2c(nn(C)c2C#N)CN(C)C(=O)c2ccc(F)cc21 (stereo not given)	1.13
C=CC[C@@H]1/C=C(\C)C[C@H](C)C[C@H](OC)[C@H]2O[C@@](O)(C(=O)C(=O)N3CCCC[C@H]3C(=O)O[C@H](/C(C)=C/[C@@H]3CC[C@@H](O)[C@H](OC)C3)[C@H](C)[C@@H](O)CC1=O)[C@H](C)C[C@@H]2OC [Tacrolimus (FK506)]	0.7
Cc1cc(Nc2cc3ncccc3c(N[C@@H]3C[C@H]4CC[C@@H](C3)N4CCC#N)n2)n[nH]1 [Izencitinib]	0.804
O=C(NCCCc1ccccc1)c1cccc(-c2cc(O)c3ncccc3c2)c1	0.729
O=C1CCc2ccccc2O1 [Dihydrocoumarin]	0.769
Cc1cc(C)c(CNC(=O)c2cc(-c3ccc(N4CCN(C)CC4)nc3)cc3c2c(C)cn3C(C)C)c(=O)[nH]1	1.47
CCOC(=O)CCNc1cc(N2CCc3ccccc3CC2)nc(-c2ccccn2)n1 [GSK-J4 (hydrochloride)]	1.45
Cn1c(=O)c2c(ncn2CC(=O)O)n(C)c1=O [Acefylline]	0.921
O=C(O)Cn1nnc(-c2ccc(CN(CCCCOc3ccc(CN4CCCC4)cc3)CCc3ccccc3)cc2)n1 [TH1834 (dihydrochloride)]	1.29

— the supplement of paper PMC11624193, “Coupling cellular drug-target engagement to downstream pharmacology with CeTEAM” (Nature Communications, 2024)
